Common to all, as to test: DAPPL (digital affinity profiling via proximity ligation, sequencing); 10 mM Tris-HCl pH 7.5, 50 mM NaCl, 1 mM DTT, 4% glycerol, room temperature, 30 min; GST-TFs on glutathione beads, 16-mer random dsDNA library, 0.1% formaldehyde crosslink after washing; high values mean tight binding
One experiment has as its target T1, FEV (Homo sapiens, UniProt Q99581 1-238).
T1 sequence: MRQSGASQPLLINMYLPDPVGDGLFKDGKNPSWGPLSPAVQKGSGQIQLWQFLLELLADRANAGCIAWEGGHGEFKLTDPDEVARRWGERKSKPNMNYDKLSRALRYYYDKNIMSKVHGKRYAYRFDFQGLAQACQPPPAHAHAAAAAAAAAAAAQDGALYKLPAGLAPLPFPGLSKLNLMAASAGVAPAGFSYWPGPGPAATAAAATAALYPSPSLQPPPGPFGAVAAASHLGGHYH
The settings on record: protein: recombinant; tags: N-terminal GST; dsDNA, one strand shown. The procedure, abridged: (§1)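 In yeast, human transcription factors were expressed with a GST fusion, then pulled down on glutathione beads and given DNA barcodes. Pooled with a tag-only sample, they were exposed to 200 nmole of a 16-mer random double-stranded DNA library (Tris/NaCl/DTT/glycerol buffer, room temperature, 30 min), washed, crosslinked with 0.1% formaldehyde, proximity-ligated using BsaI/T4 ligase for 1 h at 37 °C, PCR-amplified and read on an Illumina NextSeq500. Each hexamer's frequency of reads for a factor, divided by the matching frequency for the tag-only sample, gives the binding signal.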

Another experiment deals with ETV5 (Homo sapiens, UniProt P41161 1-510). The settings on record: protein: recombinant; tags: N-terminal GST; dsDNA, one strand shown. The method, boiled down:
as §1

The next experiment concerns the target HSF1 (Homo sapiens, UniProt Q00613 1-529). Particulars: protein: recombinant; tags: N-terminal GST; chain copies: 3; dsDNA, one strand shown. The procedure, abridged: as §1
Another experiment concerns the target T2, SPIC (Homo sapiens, UniProt Q8N5J4 1-248).
T2 sequence: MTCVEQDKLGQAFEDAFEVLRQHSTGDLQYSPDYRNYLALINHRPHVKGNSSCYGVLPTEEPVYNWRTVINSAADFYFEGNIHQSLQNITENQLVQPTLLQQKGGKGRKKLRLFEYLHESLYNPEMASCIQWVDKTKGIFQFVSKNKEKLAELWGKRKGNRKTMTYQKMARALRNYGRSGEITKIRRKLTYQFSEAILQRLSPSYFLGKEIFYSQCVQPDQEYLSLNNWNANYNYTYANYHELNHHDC
The settings on record: protein: recombinant; tags: N-terminal GST; dsDNA, one strand shown. The procedure, abridged: as §1

In the next experiment the target is ELF4 (Homo sapiens, UniProt Q99607 1-663). Particulars: protein: recombinant; tags: N-terminal GST; dsDNA, one strand shown. The method, boiled down:
as §1

A further experiment addresses T3, ELK4 (Homo sapiens, UniProt P28324-2 1-405).
T3 sequence: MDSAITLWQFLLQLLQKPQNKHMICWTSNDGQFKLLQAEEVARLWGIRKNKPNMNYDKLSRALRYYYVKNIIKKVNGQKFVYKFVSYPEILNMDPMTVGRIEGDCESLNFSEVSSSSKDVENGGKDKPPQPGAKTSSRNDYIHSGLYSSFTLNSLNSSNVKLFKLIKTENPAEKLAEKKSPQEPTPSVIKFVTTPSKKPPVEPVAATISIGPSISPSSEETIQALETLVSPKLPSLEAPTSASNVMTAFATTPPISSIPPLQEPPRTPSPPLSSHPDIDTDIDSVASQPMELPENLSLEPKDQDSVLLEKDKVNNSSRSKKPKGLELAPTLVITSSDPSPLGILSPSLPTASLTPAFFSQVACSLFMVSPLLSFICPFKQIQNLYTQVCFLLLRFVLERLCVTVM
The settings on record: protein: recombinant; tags: N-terminal GST; dsDNA, one strand shown. The procedure, abridged:
as §1

A further experiment has as its target T4, ETV2 (Homo sapiens, UniProt O00321 1-342).
T4 sequence: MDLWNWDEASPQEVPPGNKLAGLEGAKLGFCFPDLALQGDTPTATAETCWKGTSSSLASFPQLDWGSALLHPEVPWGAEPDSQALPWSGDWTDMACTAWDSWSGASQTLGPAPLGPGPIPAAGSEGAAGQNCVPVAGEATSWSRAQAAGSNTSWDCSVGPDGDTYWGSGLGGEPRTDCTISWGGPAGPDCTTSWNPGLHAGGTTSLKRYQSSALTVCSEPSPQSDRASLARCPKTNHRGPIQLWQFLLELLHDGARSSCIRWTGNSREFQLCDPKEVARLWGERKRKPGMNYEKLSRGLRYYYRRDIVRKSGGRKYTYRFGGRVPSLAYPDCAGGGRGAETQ
Particulars: protein: recombinant; tags: N-terminal GST; dsDNA, one strand shown. The method, boiled down:
as §1

The target in a further experiment is T5, ELF3 (Homo sapiens, UniProt P78545 1-371).
T5 sequence: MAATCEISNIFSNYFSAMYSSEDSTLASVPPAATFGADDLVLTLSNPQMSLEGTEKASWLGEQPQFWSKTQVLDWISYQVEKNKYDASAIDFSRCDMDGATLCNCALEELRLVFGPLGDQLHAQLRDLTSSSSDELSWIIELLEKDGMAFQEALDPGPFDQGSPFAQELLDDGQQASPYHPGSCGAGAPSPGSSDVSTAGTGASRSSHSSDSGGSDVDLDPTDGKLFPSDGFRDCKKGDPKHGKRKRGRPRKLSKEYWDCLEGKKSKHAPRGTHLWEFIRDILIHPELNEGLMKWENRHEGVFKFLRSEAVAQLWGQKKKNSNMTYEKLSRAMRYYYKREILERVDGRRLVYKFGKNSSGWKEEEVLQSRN
Particulars: protein: recombinant; tags: N-terminal GST; dsDNA, one strand shown. The method, boiled down: as §1

Another experiment has as its target CRX (Homo sapiens, UniProt O43186 1-299). Particulars: protein: recombinant; tags: N-terminal GST; dsDNA, one strand shown. The procedure, abridged:
as §1

Another experiment concerns the target ETV1 (Homo sapiens, UniProt P50549 1-477). Particulars: protein: recombinant; tags: N-terminal GST; dsDNA, one strand shown. The procedure, abridged:
as §1

The next experiment has as its target T6, ERF (Homo sapiens, UniProt P50548 1-548).
T6 sequence: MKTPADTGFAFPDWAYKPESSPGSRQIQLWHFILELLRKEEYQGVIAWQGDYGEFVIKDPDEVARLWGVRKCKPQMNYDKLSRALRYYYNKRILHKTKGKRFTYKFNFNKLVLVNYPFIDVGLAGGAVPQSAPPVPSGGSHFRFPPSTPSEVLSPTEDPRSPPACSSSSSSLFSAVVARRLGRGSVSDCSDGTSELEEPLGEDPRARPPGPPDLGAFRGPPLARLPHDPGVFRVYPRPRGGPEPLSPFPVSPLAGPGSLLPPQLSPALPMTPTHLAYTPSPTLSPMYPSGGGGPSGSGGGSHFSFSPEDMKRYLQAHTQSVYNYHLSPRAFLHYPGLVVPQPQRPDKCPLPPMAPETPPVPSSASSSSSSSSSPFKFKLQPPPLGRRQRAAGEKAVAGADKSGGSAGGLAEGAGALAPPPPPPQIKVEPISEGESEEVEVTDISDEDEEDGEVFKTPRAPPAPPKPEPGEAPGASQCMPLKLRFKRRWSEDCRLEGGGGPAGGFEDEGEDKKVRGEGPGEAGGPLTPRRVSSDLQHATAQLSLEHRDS
Particulars: protein: recombinant; tags: N-terminal GST; dsDNA, one strand shown. The procedure, abridged:
as §1

Another experiment has as its target T7, ETV3L (Homo sapiens, UniProt Q6ZN32 1-361).
T7 sequence: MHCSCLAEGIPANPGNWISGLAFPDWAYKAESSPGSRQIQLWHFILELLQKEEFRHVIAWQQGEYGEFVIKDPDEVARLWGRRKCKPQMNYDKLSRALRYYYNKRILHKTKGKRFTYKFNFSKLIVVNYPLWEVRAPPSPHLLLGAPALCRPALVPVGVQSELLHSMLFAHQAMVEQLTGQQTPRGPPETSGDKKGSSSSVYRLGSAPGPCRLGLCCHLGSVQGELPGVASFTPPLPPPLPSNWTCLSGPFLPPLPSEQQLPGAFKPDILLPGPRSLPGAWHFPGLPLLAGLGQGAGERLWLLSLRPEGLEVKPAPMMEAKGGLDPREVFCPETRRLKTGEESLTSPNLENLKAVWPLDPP
The settings on record: protein: recombinant; tags: N-terminal GST; dsDNA, one strand shown. The method, boiled down:
as §1

A further experiment has as its target T8, ETS2 (Homo sapiens, UniProt P15036 1-469).
T8 sequence: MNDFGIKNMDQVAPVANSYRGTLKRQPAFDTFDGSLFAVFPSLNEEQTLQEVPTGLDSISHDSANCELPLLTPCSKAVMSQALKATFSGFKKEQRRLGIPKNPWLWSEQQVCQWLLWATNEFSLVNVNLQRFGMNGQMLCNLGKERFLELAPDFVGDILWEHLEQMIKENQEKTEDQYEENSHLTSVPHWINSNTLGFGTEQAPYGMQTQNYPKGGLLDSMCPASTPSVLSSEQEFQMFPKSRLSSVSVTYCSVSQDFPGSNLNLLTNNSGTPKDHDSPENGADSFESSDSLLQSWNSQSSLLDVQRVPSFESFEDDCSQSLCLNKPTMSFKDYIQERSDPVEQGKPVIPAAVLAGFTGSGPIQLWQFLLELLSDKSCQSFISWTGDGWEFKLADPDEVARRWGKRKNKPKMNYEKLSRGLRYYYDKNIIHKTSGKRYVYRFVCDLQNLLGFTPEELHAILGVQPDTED
The settings on record: protein: recombinant; tags: N-terminal GST; dsDNA, one strand shown. The procedure, abridged:
as §1

In the next experiment the target is T9, SPDEF (Homo sapiens, UniProt O95238 1-335).
T9 sequence: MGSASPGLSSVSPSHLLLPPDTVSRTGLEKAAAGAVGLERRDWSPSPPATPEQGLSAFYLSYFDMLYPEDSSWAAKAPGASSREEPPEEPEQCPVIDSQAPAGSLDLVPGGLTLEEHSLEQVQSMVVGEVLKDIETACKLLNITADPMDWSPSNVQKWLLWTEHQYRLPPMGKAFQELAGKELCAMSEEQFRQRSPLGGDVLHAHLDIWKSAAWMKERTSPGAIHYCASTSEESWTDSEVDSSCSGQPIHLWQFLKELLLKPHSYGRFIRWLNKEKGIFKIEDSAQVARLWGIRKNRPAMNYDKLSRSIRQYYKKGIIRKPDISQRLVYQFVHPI
The settings on record: protein: recombinant; tags: N-terminal GST; dsDNA, one strand shown. The method, boiled down: as §1

Another experiment addresses T10, ETV7 (Homo sapiens, UniProt Q9Y603 1-341).
T10 sequence: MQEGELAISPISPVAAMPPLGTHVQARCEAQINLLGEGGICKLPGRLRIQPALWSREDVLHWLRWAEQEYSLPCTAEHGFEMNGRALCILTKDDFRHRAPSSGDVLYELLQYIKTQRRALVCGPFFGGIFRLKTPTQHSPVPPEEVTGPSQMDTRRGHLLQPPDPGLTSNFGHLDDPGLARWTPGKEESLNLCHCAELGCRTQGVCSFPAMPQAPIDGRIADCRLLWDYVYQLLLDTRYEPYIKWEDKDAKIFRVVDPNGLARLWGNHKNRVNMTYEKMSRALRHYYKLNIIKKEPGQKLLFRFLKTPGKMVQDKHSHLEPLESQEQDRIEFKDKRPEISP
The settings on record: protein: recombinant; tags: N-terminal GST; dsDNA, one strand shown. The procedure, abridged: as §1

The next experiment concerns the target T11, ELF5 (Homo sapiens, UniProt Q9UKW6-2 1-255).
T11 sequence: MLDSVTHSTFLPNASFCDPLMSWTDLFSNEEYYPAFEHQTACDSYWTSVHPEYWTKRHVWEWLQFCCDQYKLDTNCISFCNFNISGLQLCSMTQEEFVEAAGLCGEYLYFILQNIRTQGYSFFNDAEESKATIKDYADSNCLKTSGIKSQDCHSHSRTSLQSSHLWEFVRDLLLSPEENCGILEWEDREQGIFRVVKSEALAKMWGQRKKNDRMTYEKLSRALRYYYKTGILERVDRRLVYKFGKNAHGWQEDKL
Particulars: protein: recombinant; tags: N-terminal GST; dsDNA, one strand shown. The procedure, abridged: as §1

In a further experiment the target is T12, ETV3 (Homo sapiens, UniProt P41162-2 1-143).
T12 sequence: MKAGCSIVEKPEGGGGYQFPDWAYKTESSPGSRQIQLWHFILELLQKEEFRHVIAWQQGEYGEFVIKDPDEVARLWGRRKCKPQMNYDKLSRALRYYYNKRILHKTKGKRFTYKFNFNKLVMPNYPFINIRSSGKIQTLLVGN
The settings on record: protein: recombinant; tags: N-terminal GST; dsDNA, one strand shown. The method, boiled down:
as §1

The target of a further experiment is ETV6 (Homo sapiens, UniProt P41212 1-452). Particulars: protein: recombinant; tags: N-terminal GST; dsDNA, one strand shown. The method, boiled down: as §1
ETV6, sequence (P41212 whole entry): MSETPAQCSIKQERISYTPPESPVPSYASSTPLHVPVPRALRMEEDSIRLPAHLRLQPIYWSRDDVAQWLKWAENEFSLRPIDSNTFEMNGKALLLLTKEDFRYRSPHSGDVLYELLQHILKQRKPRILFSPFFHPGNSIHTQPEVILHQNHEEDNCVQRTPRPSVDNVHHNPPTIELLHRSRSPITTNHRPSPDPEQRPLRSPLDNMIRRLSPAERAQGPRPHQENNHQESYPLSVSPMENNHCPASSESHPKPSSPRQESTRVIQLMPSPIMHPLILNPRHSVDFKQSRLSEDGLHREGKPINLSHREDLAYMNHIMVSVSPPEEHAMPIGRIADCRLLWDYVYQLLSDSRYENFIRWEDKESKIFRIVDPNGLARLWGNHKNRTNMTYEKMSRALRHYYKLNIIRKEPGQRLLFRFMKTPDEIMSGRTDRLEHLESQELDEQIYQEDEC

HSF1, sequence (Q00613 whole entry): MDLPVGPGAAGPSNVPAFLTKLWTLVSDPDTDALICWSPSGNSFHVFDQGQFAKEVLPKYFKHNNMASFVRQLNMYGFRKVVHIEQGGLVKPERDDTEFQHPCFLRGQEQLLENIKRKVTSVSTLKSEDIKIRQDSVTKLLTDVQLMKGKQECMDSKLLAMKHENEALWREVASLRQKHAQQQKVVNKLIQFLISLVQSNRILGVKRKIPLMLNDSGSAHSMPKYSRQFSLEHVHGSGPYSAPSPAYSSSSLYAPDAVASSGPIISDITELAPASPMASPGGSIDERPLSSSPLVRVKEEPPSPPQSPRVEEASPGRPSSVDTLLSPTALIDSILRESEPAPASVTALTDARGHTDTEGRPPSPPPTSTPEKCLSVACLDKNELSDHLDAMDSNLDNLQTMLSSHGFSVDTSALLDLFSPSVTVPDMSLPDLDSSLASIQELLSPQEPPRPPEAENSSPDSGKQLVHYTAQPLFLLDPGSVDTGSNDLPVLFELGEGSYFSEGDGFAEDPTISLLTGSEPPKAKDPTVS
ELF4, sequence (Q99607 whole entry): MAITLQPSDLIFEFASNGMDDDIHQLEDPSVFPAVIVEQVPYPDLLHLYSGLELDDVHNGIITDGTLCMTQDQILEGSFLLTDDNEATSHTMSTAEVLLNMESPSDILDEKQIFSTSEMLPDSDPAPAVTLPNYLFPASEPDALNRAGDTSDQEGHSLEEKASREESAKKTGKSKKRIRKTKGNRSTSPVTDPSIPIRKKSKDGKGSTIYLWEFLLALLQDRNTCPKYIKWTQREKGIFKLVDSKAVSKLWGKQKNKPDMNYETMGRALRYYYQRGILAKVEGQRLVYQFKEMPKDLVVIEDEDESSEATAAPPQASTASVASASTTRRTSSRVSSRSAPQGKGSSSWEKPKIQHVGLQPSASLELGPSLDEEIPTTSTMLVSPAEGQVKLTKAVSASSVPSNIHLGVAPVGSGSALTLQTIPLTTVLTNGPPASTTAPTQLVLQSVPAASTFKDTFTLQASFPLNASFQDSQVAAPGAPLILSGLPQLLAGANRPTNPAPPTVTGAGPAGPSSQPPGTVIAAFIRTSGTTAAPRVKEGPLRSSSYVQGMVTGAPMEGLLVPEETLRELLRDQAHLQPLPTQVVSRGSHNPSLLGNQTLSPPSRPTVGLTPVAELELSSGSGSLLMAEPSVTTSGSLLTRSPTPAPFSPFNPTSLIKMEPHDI
ETV1, sequence (P50549 whole entry): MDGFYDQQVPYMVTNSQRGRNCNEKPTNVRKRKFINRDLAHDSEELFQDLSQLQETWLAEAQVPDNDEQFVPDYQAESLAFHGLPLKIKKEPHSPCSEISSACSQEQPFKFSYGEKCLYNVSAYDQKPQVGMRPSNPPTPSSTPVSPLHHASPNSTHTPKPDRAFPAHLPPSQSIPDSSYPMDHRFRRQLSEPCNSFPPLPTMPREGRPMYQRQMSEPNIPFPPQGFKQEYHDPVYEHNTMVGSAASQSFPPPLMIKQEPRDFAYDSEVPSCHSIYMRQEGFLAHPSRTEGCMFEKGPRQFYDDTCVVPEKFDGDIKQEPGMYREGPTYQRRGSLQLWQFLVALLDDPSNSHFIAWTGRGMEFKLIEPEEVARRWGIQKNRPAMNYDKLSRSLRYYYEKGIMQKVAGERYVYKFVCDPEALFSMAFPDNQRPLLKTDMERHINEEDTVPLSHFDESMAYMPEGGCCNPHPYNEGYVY
ETV5, sequence (P41161 whole entry): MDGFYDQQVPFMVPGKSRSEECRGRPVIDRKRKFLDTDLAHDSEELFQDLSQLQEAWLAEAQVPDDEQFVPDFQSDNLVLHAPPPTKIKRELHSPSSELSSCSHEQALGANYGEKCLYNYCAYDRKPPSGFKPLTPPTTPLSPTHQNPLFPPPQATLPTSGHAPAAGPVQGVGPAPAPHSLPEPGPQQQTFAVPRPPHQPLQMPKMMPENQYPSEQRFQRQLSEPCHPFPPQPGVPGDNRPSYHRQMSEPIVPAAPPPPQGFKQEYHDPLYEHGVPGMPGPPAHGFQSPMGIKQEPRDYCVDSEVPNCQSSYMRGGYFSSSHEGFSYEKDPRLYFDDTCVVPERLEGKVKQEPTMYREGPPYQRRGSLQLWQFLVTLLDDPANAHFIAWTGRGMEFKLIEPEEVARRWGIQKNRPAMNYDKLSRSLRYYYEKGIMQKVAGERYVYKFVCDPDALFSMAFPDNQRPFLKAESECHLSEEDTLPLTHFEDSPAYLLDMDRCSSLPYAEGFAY
CRX, sequence (O43186 whole entry): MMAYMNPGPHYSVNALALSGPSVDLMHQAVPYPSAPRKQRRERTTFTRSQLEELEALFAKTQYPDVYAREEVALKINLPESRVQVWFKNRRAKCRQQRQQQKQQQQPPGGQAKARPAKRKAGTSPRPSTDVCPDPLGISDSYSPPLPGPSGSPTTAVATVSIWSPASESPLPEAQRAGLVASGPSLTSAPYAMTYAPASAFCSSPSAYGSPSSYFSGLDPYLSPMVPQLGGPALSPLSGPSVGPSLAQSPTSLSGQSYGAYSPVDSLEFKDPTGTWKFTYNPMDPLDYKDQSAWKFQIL

TCCAAC: the binding signal was 1.21 fold enrichment (6-mer frequency, TF over GST control) in the experiment with FEV; 1.14 fold enrichment (6-mer frequency, TF over GST control) with ETV5; 1.11 fold enrichment (6-mer frequency, TF over GST control) in the experiment with HSF1; 1.26 fold enrichment (6-mer frequency, TF over GST control) in the experiment with SPIC; 1.24 fold enrichment (6-mer frequency, TF over GST control) with ELF4; 1.21 fold enrichment (6-mer frequency, TF over GST control) with ELK4. Besides, the binding signal with ETV2 is 1.22 fold enrichment (6-mer frequency, TF over GST control); with ELF3, 1.23 fold enrichment (6-mer frequency, TF over GST control); in the experiment with CRX it was 1.05 fold enrichment (6-mer frequency, TF over GST control); with ETV1 it was 1.2 fold enrichment (6-mer frequency, TF over GST control); with ERF it was 1.2 fold enrichment (6-mer frequency, TF over GST control); in the experiment with ETV3L it was 1.18 fold enrichment (6-mer frequency, TF over GST control). Further, the binding signal with ETS2 is 1.25 fold enrichment (6-mer frequency, TF over GST control); with SPDEF, 1.28 fold enrichment (6-mer frequency, TF over GST control); in the experiment with ETV7, 1.32 fold enrichment (6-mer frequency, TF over GST control); in the experiment with ELF5, 1.12 fold enrichment (6-mer frequency, TF over GST control); with ETV3 it was 1.2 fold enrichment (6-mer frequency, TF over GST control); with ETV6, 1.14 fold enrichment (6-mer frequency, TF over GST control).

Values taken from article PMC7862700, “An all-to-all approach to the identification of sequence-specific readers for epigenetic DNA modifications on cytosine”.
